Experiment [1] is described as follows: qHTS assay to identify small molecule agonists of the vitamin D receptor (VDR) signaling pathway - cell viability counter screen (AID 743224). Also: nearly all actives have a fitted effect of over 50% in size. Summed up:
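Counter screen for cytotoxicity: VDR-bla cells at 2,000 cells/well, 16 h compound exposure, then CellTiter-Glo luminescence after the beta-lactamase measurement.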
(qHTS replaces the single test concentration by a dilution series.)

A short description of experiment [2]: qHTS assay to identify small molecule antagonists of the vitamin D receptor (VDR) signaling pathway - cell viability counter screen (AID 743225). Also: nearly all actives have a fitted effect of over 50% in size. An outline of the steps:
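VDR-UAS-bla HEK 293T cells were plated and incubated 4 h at 37C, then dosed with compound plus 3 nM (final) 1-alpha,25-dihydroxyvitamin D3 for 16 h. After the 2 h beta-lactamase read, viability in the same wells was read as CellTiter-Glo luminescence after 30 min at room temperature.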

Experiment [3] can be described thus: qHTS assay to identify small molecule agonists of the NFkB signaling pathway - cell viability counter screen (AID 1159515; calls by dose curve; also: nearly all actives have a fitted effect of over 55% in size). Summed up: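 Counter screen run alongside the NFkB-bla agonist assay: ME-180 reporter cells exposed to compounds for 5 hr, then lysed with CellTiter-Glo in the same wells. Luminescence, read after 30 min, reflects viable cells.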
Experiment [4] is described as follows: qHTS assay to identify small molecule agonists of the endoplasmic reticulum stress response signaling pathway (AID 1159516; active = well fitted activation curve with a large enough effect in the signal ratio in the repeat runs, not every such curve was filed as active; the % refers to the signal ratio). An outline of the steps:
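For this screen, HeLa cells stably carrying beta-lactamase under the ER stress response element received test compounds, positive controls or DMSO for 5 hr at 37 C; B/G FRET substrate was then added and dual-wavelength emission recorded.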

The nature of experiment [5]: qHTS assay to identify small molecule agonists of the endoplasmic reticulum stress response signaling pathway - cell viability counter screen (AID 1159517; calls by dose curve; also: nearly all actives have a fitted effect of over 50% in size). An outline of the steps: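 Cpd-treated ESRE-bla HeLa (5 hr, 37 C) → LiveBLAzer 2 hr RT → CellTiter-Glo 30 min RT → luminescence.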
Experiment [6] can be described thus: qHTS assay to identify small molecule antagonists of the retinoid-related orphan receptor gamma (ROR-gamma) signaling pathway - cell viability counter screen (AID 1159520). Also: nearly all actives have a fitted effect of over 50% in size. An outline of the steps: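 Tet-on ROR gamma CHO cells (1,000/well) were plated 4 hr, given compounds in DMSO for 2 hr at 37 C, then induced with 1 uM final doxycycline for 16 hr. Viability was read as ATP by CellTiter-Glo luminescence after 30 min.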

The target of experiment [7] is Nuclear receptor ROR-gamma (Homo sapiens) (UniProt P51449). Briefly: qHTS assay to identify small molecule antagonists of the retinoid-related orphan receptor gamma (ROR-gamma) signaling pathway (AID 1159521). An outline of the steps:
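Tet-on ROR-gamma CHO cells with ROR response element-luciferase reporter; compounds added 2 hr before 1 uM doxycycline induction, then 16 hr at 37 C. Antagonism scored as decreased ONE-Glo luminescence.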

A short description of experiment [8]: qHTS assay to identify small molecule agonists of the AP-1 signaling pathway (AID 1159526; calls by dose curve).
Experiment [9] addresses Retinoic acid receptor RXR-alpha (Homo sapiens) (UniProt P19793). Briefly: qHTS assay to identify small molecule agonists of the RXR signaling pathway (AID 1159527; calls by dose curve; also: nearly all actives have a fitted effect of over 35% in size). Summed up: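 GeneBLAzer RXR-alpha-UAS-bla HEK 293T cells in 2% charcoal-stripped FBS medium were exposed to compounds for 16 hr at 37 C in agonist mode. Beta-lactamase reporter read as 460/530 nm FRET ratio after 2 hr substrate loading.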

Experiment [10] in a line: qHTS assay to identify small molecule agonists of the RXR signaling pathway - cell viability counter screen (AID 1159529). Also: nearly all actives have a fitted effect of over 50% in size. Summed up: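 RXR-alpha-UAS-bla HEK 293T cells in medium with 2% charcoal-stripped FBS were pre-incubated 5 hr, then compound-treated 16 hr at 37 C. Viability was read by CellTiter-Glo luminescence in the same wells as the beta-lactamase assay, with tetraoctyl ammonium bromide as positive control.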

Experiment [11] can be described thus: qHTS assay to identify small molecule antagonists of the retinoid acid receptor (RAR) signaling pathway - cell viability counter screen (AID 1159551). Also: nearly all actives have a fitted effect of over 35% in size. An outline of the steps:
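Measured by luminescent ATP detection, viability reflects C3RL4 cells treated 6 h at 37 C with test chemicals in the presence of 1 uM (final) retinol.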

Experiment [12] can be described thus: qHTS assay to identify small molecule antagonists of the estrogen related receptor (ERR) signaling pathway from Tox21 library - cell viability counter screen (AID 1224834). Also: nearly all actives have a fitted effect of over 30% in size. An outline of the steps:
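Seeded ERR cells were rested 6 h at 37 C/5% CO2 before compounds, positive and negative controls or DMSO were added. Incubation continued for 17.5 h, and viability was then quantified by CellTiter-Fluor fluorescence.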

Experiment [13] addresses Luciferin 4-monooxygenase (Photinus pyralis) (UniProt P08659). Briefly: qHTS assay to identify small molecule inhibitors of firefly luciferase (AID 1224835). Also: nearly all actives have a fitted effect of over 25% in size. Summed up:
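Quantitative HTS format; KM concentrations of both substrates. Purified P. pyralis FLuc activity quantified from luminescence images.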

A short description of experiment [14]: qHTS assay to identify small molecule agonists of the constitutive androstane receptor (CAR) signaling pathway - cell viability counter screen (AID 1224836). Also: nearly all actives have a fitted effect of over 45% in size. Summed up: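 HepG2 cells stably carrying hCAR and a CYP2B6-2.2kb reporter; 15-concentration compounds plus PK11195 (final 0.75 uM), 23 hr at 37 C/5% CO2. Viability read by CellTiter-Fluor fluorescence.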

Experiment [15] can be described thus: qHTS assay to identify small molecule agonists of the AP-1 signaling pathway - cell viability counter screen (AID 1159525; calls by dose curve; also: nearly all actives have a fitted effect of over 55% in size). Summed up: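 Each titration point was normalised to DMSO and tetra n-octyl ammonium bromide controls. The read was Cell Titer Glo luminescence after 30 min at RT, following 5 h compound exposure of ME-180 AP-1-bla cells at 37 °C.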
Experiment [16] can be described thus: qHTS assay to identify small molecule antagonists of the retinoic acid receptor (RAR) signaling pathway (AID 1159552; also: nearly all actives have a fitted effect of over 50% in size). An outline of the steps:
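Retinol signaling pathway inhibitors screened in C3RL4 RARE-luciferase reporter cells seeded overnight at 37 C, then compounds added with 1 uM (final) retinol as pathway substrate. After 6 hr at 37 C, luciferase luminescence read after 30 min at room temperature.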

Experiment [17] in a line: qHTS assay to identify small molecule agonists of the retinoic acid receptor (RAR) signaling pathway (AID 1159553). Also: potency is read from the fitted curve at half-maximal effect. Particulars: C3RL4 RARE luciferase reporter, agonist, 6 h; activation: at 73.3 µM (top of the series) unless noted. An outline of the steps: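 6 hr compound exposure (DMSO vehicle) of overnight-plated C3RL4 RARE-luc cells at 37 C; luminescence quantified after 30 min RT with luciferase reagent.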

Records with an inconclusive call do not appear. Active and inactive are the calls of the source. Unless noted, calls follow the shape of the dose curve; as a rule, active = well fitted curve in the direction sought with a large enough effect in the repeat runs; inconclusive = weak or mixed curves; inactive = no such curve, though single readings can be large; an effect the other way counts as inactive or inconclusive.

Sequence of Luciferin 4-monooxygenase (Photinus pyralis) (P08659 whole entry, looked up): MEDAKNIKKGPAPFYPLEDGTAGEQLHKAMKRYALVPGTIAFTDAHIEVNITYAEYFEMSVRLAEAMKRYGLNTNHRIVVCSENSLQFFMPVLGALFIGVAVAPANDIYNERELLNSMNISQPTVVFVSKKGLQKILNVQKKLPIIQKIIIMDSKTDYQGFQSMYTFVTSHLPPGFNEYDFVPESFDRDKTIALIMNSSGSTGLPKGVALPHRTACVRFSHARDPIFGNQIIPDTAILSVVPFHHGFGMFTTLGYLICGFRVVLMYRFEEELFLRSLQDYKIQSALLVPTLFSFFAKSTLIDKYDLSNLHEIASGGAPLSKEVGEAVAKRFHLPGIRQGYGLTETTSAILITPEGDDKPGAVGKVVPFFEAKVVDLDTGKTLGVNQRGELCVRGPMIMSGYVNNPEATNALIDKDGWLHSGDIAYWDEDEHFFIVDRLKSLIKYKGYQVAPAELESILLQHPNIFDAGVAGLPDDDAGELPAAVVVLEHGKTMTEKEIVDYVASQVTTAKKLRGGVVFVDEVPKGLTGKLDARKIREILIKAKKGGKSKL
Sequence of Retinoic acid receptor RXR-alpha (Homo sapiens) (P19793 whole entry, looked up): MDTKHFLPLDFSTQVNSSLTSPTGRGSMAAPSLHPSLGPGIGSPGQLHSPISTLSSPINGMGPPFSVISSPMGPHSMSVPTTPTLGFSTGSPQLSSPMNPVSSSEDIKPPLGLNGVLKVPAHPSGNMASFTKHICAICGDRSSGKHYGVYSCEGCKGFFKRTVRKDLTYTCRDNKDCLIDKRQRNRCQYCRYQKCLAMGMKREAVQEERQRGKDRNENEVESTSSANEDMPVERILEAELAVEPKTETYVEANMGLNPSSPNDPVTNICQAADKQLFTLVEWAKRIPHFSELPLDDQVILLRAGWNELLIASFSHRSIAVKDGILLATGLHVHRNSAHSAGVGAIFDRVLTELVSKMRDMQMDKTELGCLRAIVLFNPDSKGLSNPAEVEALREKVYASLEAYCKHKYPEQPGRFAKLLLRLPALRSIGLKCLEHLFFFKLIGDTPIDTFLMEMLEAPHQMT

Regarding `CCCCCCCCCCCC#N`, the result in experiment [1], in [2], in experiment [3], in [4], in experiment [5] and in experiment [11] was inactive. Besides, the Potency entry in [6], in experiment [7], in experiment [8], in [9], in [10] and in [12] was “inactive” each time. Moreover, the Potency entry in experiment [13] and in [14] was “inactive” in each case.
As to `CCN(CC)c1ccccc1`, the molecule was classed as inactive in experiment [1], in experiment [2], in experiment [3], in experiment [4], in experiment [5] and in experiment [11]. Moreover, the Potency entry in experiment [6], in experiment [15], in experiment [8], in experiment [9], in experiment [10] and in experiment [12] was “inactive” each time. Also, in experiment [14], the Potency result was “inactive”.
As to `O=S(=O)(c1ccc(O)cc1)c1ccc(O)cc1`, the molecule was called inactive in [1], in experiment [2], in experiment [3], in experiment [4], in experiment [5] and in [11]. The Potency entry in [6], in experiment [8], in [9], in experiment [10], in experiment [16] and in [17] was “inactive” each time. For the same molecule, the Potency result in experiment [12], in [13] and in experiment [14] was “inactive” throughout.
As for `CC(C)OC(=O)Nc1cccc(Cl)c1`, the molecule was classed as inactive in experiment [1], in [4], in experiment [5] and in experiment [11]. Besides, the Potency result in experiment [6], in experiment [7], in experiment [15], in experiment [9], in experiment [10] and in [16] was “inactive” in each case. For the same molecule, the Potency result in [12] and in [14] was “inactive” in each case. The Potency in experiment [17] was 6.11 µM (active).
In the case of `COP(N)(=O)SC` (configuration not stated), the molecule was classed as inactive in experiment [1], in experiment [4], in experiment [5] and in [11]. In addition, the Potency result in [6], in experiment [8], in [9], in experiment [10], in experiment [16] and in experiment [17] was “inactive” each time. Further, the Potency result in [12] and in experiment [13] was “inactive” in each case.
For the molecule `CN(C)CCO`, the molecule was classed as inactive in experiment [1], in [2], in [3], in experiment [4], in [5] and in experiment [11]. The Potency result in experiment [6], in [7], in [8], in [9], in experiment [10] and in experiment [16] was “inactive” throughout. The Potency result in [17], in [12] and in experiment [13] was “inactive” throughout.
In the case of `O=[N+]([O-])c1ccccc1`, the molecule was classed as inactive in experiment [1], in experiment [4], in experiment [5] and in [11]. The Potency entry in experiment [6], in experiment [8], in experiment [9], in [10], in [16] and in experiment [17] was “inactive” throughout. The Potency result in experiment [12], in experiment [13] and in experiment [14] was “inactive” in each case.
For the molecule `CN=C=S`, the outcome in experiment [1], in [2], in [4], in experiment [5] and in [11] was inactive. Also, the Potency entry in experiment [6], in [8], in experiment [9], in experiment [10], in experiment [16] and in experiment [17] was “inactive” throughout. Moreover, the Potency entry in [12] and in experiment [14] was “inactive” in each case.
Take `C=CCO`: the result in [1], in experiment [2], in [4], in [5] and in experiment [11] was inactive. Besides, the Potency entry in [6], in experiment [15], in experiment [8], in experiment [9], in experiment [10] and in experiment [12] was “inactive” throughout. Moreover, the Potency result in experiment [13] was “inactive”.
With `O=c1ccc(=O)[nH][nH]1`, the outcome in experiment [1], in experiment [3], in experiment [4], in [5] and in [11] was inactive. The Potency entry in experiment [6], in experiment [15], in [8], in [9], in experiment [10] and in experiment [12] was “inactive” in each case. Further, the Potency result in [14] was “inactive”.

The values above are taken from PubChem BioAssay (Tox21).
